# Data as given in PubChem BioAssay.
# “And” between values parts separate entries of the source, which are not always exact repeats. Equal entries are not always repeated. Records with an inconclusive call do not appear. For some assays here: Measured potencies and affinities stand elsewhere. The source made the active and inactive calls. Unless noted, how the calls were made is not given here.
# Columns and labels:
# [1] = target: ATP-dependent translocase ABCB1 (Homo sapiens) (UniProt P08183); test: P-glycoprotein substrate transport blockade – cell-based (AID 377; in the data active means fluorescence slope change above about 50%); conditions: MDR1-expressing cells, fluorescent substrate accumulation slope; stronger effect = higher value; concentration not given here
# [2] = antimalarial activity against Dd2 strain (AID 2302;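 active means growth inhibition above 50% at the single 2 µM test dose, taken to imply half-maximal potency below 2 µM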;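 further: 0% = DMSO untreated growth and 100% = chloroquine plus artemisinin killed control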); conditions: P. falciparum Dd2 in RBCs, LDH growth readout, 72 h; at 2 µM; stronger effect = higher value
# [3] = target: L-lactate dehydrogenase (Plasmodium falciparum (isolate CDC / Honduras)) (UniProt Q27743); test: PfLDH activity inhibition – cell lysate, 3D7 strain, counter-screen for P. falciparum growth inhibition project (AID 2304);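 further: 0% = vehicle and 100% = reference inhibitor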; conditions: P. falciparum 3D7 crude extract, LDH APAD/NBT absorbance; at 2 µM; stronger effect = higher value
# [4] = inhibition of 3D7 malaria parasite growth – strain 3D7 (AID 2306);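 further: 0% = DMSO wells and 100% = chloroquine plus artemisinin control wells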; conditions: P. falciparum 3D7 erythrocytic growth, LDH absorbance, 72 h; at 2 µM; stronger effect = higher value
# [5] = compounds altering circadian rhythm period length – cell-based, LOPAC library, luminescence reporter (AID 2774); conditions: circadian reporter cells, at 7 µM, actives lie on both sides;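 further: values are relative to mean of DMSO wells on each plate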
# [6] = target: Calcium-dependent protein kinase 1 (Plasmodium falciparum (isolate 3D7)) (UniProt P62344); test: PfCDPK1 kinase inhibitors, biochemical, TCAMS library (AID 1159585; cut-off not given, nearly all actives have IC50 up to about 0.98 µM;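 further: inhibitors leave more ATP so luminescence rises with inhibition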); conditions: recombinant PfCDPK1, Kinase-Glo ATP depletion luminescence
# [7] = target: Plasmodium falciparum protein kinase 6 (PK6, PF3D7_1337100) (UniProt Q8IDW1); test: PfPK6 kinase inhibitors, biochemical, TCAMS library (AID 1159586); conditions: recombinant PfPK6, Kinase-Glo ATP depletion luminescence
# [8] = target: Protein kinase 7 (PK7), Plasmodium falciparum 3D7 (PF3D7_0213400) (UniProt Q7YTF7); test: inhibition of Plasmodium PK7 catalytic activity – biochemical, TCAMS antimalarial set, Kinase-Glo luminescence (AID 1159587); conditions: recombinant PfPK7, Kinase-Glo ATP depletion luminescence
# [9] = viability loss in pontine glioma line – cell-based, SU-DIPG-XIII, MIPE5.0, CellTiter-Glo, qHTS, dose response (AID 1347064; cut-off not given, nearly all actives have AC50 up to about 23 µM;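 on AC50: cells exposed to compound for 48 hours before the viability read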); conditions: CellTiter-Glo ATP luminescence
# [10] = growth inhibition, single agents and combos, CRL2098, cell-based, BGB or cisplatin IC20 combos, synergistic combos for chromothripsis tumors (AID 1671454; in the data active means inhibition above about 80%;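 further: cells exposed for 96 h before readout; 0% = vehicle DMSO and 100% = killing by high DMSO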); conditions: CRL2098 osteosarcoma cells, drug combinations, stronger effect = higher value
# [11] = growth inhibition, single agents and combos, HD-MB03, cell-based, BGB or cisplatin IC20 combos, synergistic combos for chromothripsis tumors (AID 1671455; in the data active means inhibition above about 83%;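 further: 0% = vehicle DMSO and 100% = high DMSO as cytotoxic control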); conditions: HD-MB03 medulloblastoma cells, stronger effect = higher value
# [12] = growth inhibition, single agents and combos, UWB1.289, cell-based, BGB or cisplatin combos, synergistic combos for chromothripsis tumors (AID 1671456; in the data active means inhibition above about 80%;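 further: cells exposed to compound for four days; 0% = vehicle DMSO and 100% = killing by high DMSO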); conditions: UWB1.289 ovarian carcinoma cells, stronger effect = higher value
# [13] = growth inhibition, single agents and combos, LFS_MB_2R, cell-based, cisplatin combos, synergistic combos for chromothripsis tumors (AID 1671457; in the data active means inhibition above about 80%;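 further: cells exposed to compound for four days before readout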); conditions: LFS_MB_2R medulloblastoma cells, stronger effect = higher value
# [14] = UWB1.289_BRCA1 ovarian cancer growth, cell-based, BGB or cisplatin combinations (AID 1671459; in the data active means inhibition above about 80%); conditions: UWB1.289 BRCA1 ovarian carcinoma, drug combinations, stronger effect = higher value
# [15] = drug combination toxicity in non-malignant astrocytes – cell-based, BGB or cisplatin IC20 combos, cytotoxicity control for chromothriptic childhood tumor combination screen (AID 1671460; in the data active means inhibition above about 80%;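 further: cells exposed to compounds for 96 hours before viability readout; 0% = vehicle and 100% = killing control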); conditions: Human astrocytes, viability inhibition, drug combinations, at 0.5 µM, stronger effect = higher value
# [16] = P. berghei load reduction in hepatocytes – cell-based, HepG2, luciferase luminescence, HepG2 viability, primary screen (AID 624349; in the data active means parasite load remaining mostly below about 12%, no sharp cut-off; inactive means mostly above about 10%;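 further: 100% = mean of DMSO negative control wells on the same plate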); conditions: P. berghei liver stage in HepG2, luciferase luminescence, concentration not given here; parasite load remaining: stronger effect = lower value; viability: measured here: HepG2 viability without parasites
# [17] = test system: Neuropilin-2 / VEGF-C interaction (human); test: small molecules blocking Neuropilin-2/VEGF-C interaction – biochemical, microplate binding format, z-score (AID 743281); conditions: microplate NRP2/VEGF-C binding assay; stronger effect = lower value
# [18] = test system: Aerobactin synthetase IucA (Klebsiella pneumoniae); test: inhibition of K. pneumoniae IucA enzyme – biochemical, Tocris library, absorbance (AID 1345561); conditions: purified IucA enzyme assay, absorbance (OD) read-out; stronger effect = lower value;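 tested at 8 µM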;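 further: 100% = enzyme without compound and 0% = no enzyme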
# [19] = chitosan synthesis blockers in C. neoformans – flow cytometry, Cibacron Brilliant Red staining (AID 1347148); conditions: Cryptococcus neoformans chitosan, stronger effect = lower value; at 99.1 µM unless noted;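 further: compound exposure lasted three days at 37 degrees C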
# [20] = measured here: combination with BGB at IC20, at 0.5 µM
# [21] = measured here: combination with cisplatin at IC20, at 0.5 µM
# [22] = measured here: combo with BGB at IC20, at 0.5 µM
# [23] = measured here: combo with cisplatin at IC20, at 0.5 µM
# [24] = measured here: inhibition with BGB combination, at 0.05 µM
# [25] = measured here: inhibition with cisplatin combination, at 0.05 µM
# [26] = measured here: combination with cisplatin, at 0.5 µM
# [27] = measured here: combination with cisplatin, at 5 µM
# [28] = BGB combination, concentration series, at 5 µM
# [29] = cisplatin combination, concentration series, at 5 µM
# [30] = measured here: combo with BGB IC20
# [31] = measured here: combo with cisplatin IC20
# Sequence of ATP-dependent translocase ABCB1 (Homo sapiens) (P08183 whole entry, looked up): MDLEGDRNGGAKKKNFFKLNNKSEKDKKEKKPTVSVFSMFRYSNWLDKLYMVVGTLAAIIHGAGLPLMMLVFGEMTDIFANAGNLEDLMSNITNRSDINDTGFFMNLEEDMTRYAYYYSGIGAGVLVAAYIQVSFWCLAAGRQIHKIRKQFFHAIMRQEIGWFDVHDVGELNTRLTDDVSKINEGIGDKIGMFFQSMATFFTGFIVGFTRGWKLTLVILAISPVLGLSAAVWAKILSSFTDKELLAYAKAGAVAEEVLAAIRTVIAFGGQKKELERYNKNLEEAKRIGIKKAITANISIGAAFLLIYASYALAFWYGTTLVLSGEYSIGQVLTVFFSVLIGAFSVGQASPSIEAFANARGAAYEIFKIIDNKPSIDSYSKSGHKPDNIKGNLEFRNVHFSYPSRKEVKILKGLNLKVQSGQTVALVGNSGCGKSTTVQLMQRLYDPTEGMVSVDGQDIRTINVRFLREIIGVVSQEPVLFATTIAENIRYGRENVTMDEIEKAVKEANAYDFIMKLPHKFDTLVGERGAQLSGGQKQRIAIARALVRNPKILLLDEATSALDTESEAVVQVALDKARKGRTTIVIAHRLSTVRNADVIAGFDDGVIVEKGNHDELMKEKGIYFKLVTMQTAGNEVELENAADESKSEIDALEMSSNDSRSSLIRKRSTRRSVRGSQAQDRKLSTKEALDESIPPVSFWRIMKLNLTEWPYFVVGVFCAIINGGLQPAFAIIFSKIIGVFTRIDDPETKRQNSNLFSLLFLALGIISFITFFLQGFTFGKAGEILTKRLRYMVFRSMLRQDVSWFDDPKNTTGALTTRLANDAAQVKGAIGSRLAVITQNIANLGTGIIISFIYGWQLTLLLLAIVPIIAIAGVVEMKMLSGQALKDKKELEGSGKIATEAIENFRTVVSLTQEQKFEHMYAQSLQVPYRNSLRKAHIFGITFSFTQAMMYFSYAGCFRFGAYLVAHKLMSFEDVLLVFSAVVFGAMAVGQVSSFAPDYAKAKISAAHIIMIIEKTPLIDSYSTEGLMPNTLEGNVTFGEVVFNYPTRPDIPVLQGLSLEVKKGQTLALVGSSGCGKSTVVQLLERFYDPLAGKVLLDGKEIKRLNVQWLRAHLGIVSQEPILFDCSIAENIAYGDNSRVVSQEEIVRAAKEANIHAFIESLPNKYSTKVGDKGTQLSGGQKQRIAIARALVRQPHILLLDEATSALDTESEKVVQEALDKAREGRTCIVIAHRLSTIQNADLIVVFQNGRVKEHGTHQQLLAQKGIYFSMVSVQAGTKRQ
# Sequence of Calcium-dependent protein kinase 1 (Plasmodium falciparum (isolate 3D7)) (P62344 whole entry, looked up): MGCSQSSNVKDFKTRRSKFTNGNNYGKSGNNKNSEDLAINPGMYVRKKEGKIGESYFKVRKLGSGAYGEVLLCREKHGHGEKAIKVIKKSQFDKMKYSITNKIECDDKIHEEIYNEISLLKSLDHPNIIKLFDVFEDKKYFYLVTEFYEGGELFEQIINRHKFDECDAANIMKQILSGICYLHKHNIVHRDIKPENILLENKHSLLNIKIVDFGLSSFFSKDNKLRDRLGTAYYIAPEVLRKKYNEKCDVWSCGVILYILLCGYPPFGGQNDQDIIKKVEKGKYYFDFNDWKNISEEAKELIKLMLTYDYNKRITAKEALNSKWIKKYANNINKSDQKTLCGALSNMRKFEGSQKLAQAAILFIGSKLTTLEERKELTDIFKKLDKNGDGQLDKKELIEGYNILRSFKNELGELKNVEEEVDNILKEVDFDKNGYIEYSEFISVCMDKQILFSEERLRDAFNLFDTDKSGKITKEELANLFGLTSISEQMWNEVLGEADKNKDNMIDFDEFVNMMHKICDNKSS
# Sequence of L-lactate dehydrogenase (Plasmodium falciparum (isolate CDC / Honduras)) (Q27743 whole entry, looked up): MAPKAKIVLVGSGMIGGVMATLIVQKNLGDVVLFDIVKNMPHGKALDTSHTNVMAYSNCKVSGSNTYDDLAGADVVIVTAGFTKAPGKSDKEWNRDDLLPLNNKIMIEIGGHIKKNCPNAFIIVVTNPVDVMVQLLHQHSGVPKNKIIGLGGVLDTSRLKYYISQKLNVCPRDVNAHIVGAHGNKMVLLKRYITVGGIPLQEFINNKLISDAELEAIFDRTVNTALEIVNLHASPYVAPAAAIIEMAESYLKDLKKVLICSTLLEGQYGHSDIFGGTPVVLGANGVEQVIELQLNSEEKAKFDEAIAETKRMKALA
# Sequence of Plasmodium falciparum protein kinase 6 (PK6, PF3D7_1337100) (Q8IDW1 1-305): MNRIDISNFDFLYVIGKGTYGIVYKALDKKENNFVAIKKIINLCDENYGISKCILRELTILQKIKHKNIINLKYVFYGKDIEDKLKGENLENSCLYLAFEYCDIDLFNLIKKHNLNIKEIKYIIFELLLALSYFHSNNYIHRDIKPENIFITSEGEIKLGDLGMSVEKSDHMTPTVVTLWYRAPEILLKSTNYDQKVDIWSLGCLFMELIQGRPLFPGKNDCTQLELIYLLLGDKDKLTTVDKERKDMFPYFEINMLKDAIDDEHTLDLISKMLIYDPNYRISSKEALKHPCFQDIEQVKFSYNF
# Sequence of Protein kinase 7 (PK7), Plasmodium falciparum 3D7 (PF3D7_0213400) (Q7YTF7 1-343): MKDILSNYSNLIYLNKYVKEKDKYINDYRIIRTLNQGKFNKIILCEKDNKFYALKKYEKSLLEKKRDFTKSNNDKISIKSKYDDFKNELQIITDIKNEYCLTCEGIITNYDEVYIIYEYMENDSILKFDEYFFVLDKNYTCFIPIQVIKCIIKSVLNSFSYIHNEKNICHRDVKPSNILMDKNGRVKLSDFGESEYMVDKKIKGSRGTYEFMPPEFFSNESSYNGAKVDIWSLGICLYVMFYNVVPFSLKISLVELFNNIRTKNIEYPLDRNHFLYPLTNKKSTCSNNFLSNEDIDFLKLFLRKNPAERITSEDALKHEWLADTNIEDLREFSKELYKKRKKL
smiles,measurement,setting,value
CCN(CC)CCCC(C)Nc1c2ccc(Cl)cc2nc2ccc(OC)cc12 (configuration not stated),fluorescence slope change,[1],75.1% (active)
same,growth inhibition,[2],101% (active)
same,inhibition,[3],0% (inactive)
same,growth inhibition,[4],101% (active)
same,period change,[5],0.21 h (inactive)
same,outcome,[6],inactive
same,outcome,[7],inactive
same,outcome,[8],inactive
same,AC50,[9],8.33 µM (active)
same,inhibition,[10]; at 0.5 µM,-21.4% (inactive)
same,inhibition,[10]; [20],-24.3%
same,inhibition,[10]; [21],-28%
same,inhibition,[11]; at 0.5 µM,0.06% (inactive)
same,inhibition,[11]; [22],19%
same,inhibition,[11]; [23],-11.8%
same,inhibition,[12]; at 0.5 µM,5.88% (inactive)
same,inhibition,[12]; [24],-7.63%
same,inhibition,[12]; [25],-3.99%
same,inhibition,[13]; at 0.5 µM,2.36% (inactive)
same,inhibition,[13]; [26],15%
same,inhibition,[13]; [27],96.1%
same,inhibition,[14]; [28],103%
same,inhibition,[14]; at 0.5 µM,1.64% (inactive)
same,inhibition,[14]; [29],117%
same,inhibition,[15],-27.9% (inactive)
same,inhibition,[15]; [30],-30.9%
same,inhibition,[15]; [31],-37.3%
CCOC(=O)[C@H](CCc1ccccc1)N[C@H]1CCc2ccccc2N(CC(=O)O)C1=O,parasite load remaining,[16],126% (inactive) and 36.1% (inactive) and 94.6% (inactive)
same,viability,[16],90.1% and 91.8% and 66.1%
same,z-score,[17],-0.908 (inactive)
same,remaining activity,[18],104% (inactive)
same,outcome,[9],inactive
CCCCCN=C(N)N/N=C/c1c[nH]c2ccc(OC)cc12,growth inhibition,[2],2% (inactive)
same,inhibition,[3],-6% (inactive)
same,growth inhibition,[4],86% (active)
same,parasite load remaining,[16],142% (inactive) and 119% (inactive)
same,viability,[16],84.9% and 86.2%
same,outcome,[17],inactive
same,outcome,[6],inactive
same,outcome,[7],inactive
same,outcome,[8],inactive
same,AC50,[9],13.2 µM (active)
CC1=NS(=O)(=O)c2cc(Cl)ccc2N1,fluorescence slope change,[1],82.3% (active)
same,period change,[5],0.13 h (inactive)
same,z-score,[17],-0.142 (inactive)
same,remaining activity,[18],104% (inactive)
same,fold fluorescence,[19],4.83 [at 216.8 µM] (inactive)
NNC(=O)c1ccncc1,fluorescence slope change,[1],55.1% (active)
CC(C)Cc1ccc(C(C)C(=O)O)cc1 (configuration not stated),period change,[5],0.16 h (inactive)
same,outcome,[9],inactive
N[C@@H]1CONC1=O,period change,[5],0.11 h (inactive)
same,z-score,[17],-0.138 (inactive)
same,outcome,[9],inactive
CN=C(NC#N)NCCSCc1nc[nH]c1C,period change,[5],0.115 h (inactive)
same,remaining activity,[18],118% (inactive)
CCN(Cc1ccncc1)C(=O)C(CO)c1ccccc1 (configuration not stated),fluorescence slope change,[1],82.5% (active)
same,period change,[5],0.035 h (inactive)
same,remaining activity,[18],104% (inactive)
NCCc1ccc(O)c(O)c1,period change,[5],-0.01 h (inactive)
same,parasite load remaining,[16],36.4% (inactive) and 34.7% (inactive) and 21% (inactive)
same,viability,[16],120% and 74.1% and 206%
CC(=O)OCC(CCn1cnc2cnc(N)nc21)COC(C)=O,z-score,[17],-0.315 (inactive)
same,inhibition,[10]; at 0.5 µM,-1.73% (inactive)
same,inhibition,[10]; [20],-9.88%
same,inhibition,[10]; [21],-30.1%
same,inhibition,[11]; at 0.5 µM,-9.43% (inactive)
same,inhibition,[11]; [22],-6.57%
same,inhibition,[11]; [23],-14.8%
same,inhibition,[12]; at 0.5 µM,5.6% (inactive)
same,inhibition,[12]; [24],-6.88%
same,inhibition,[12]; [25],-9.39%
same,inhibition,[13]; at 0.5 µM,-19.1% (inactive)
same,inhibition,[13]; [26],-22.6%
same,inhibition,[13]; [27],-72.7%
same,inhibition,[14]; [28],-1.67%
same,inhibition,[14]; at 0.5 µM,-3.29% (inactive)
same,inhibition,[14]; [29],11.9%
same,inhibition,[15],8.43% (inactive)
same,inhibition,[15]; [30],10.6%
same,inhibition,[15]; [31],-5.87%
CC1COc2c(N3CCN(C)CC3)c(F)cc3c(=O)c(C(=O)O)cn1c23 (configuration not stated),period change,[5],0.06 h (inactive)
same,outcome,[9],inactive
same,inhibition,[10]; at 0.5 µM,-97.4% (inactive) and -9.66% (inactive) and -3.54% (inactive)
same,inhibition,[10]; [20],-84.4% and -20.4% and 15.5%
same,inhibition,[10]; [21],-95.4% and 17.6% and 11.9%
same,inhibition,[11]; at 0.5 µM,-17.7% (inactive) and 0.8% (inactive) and 1.26% (inactive)
same,inhibition,[11]; [22],-22% and -1.41% and -0.426%
same,inhibition,[11]; [23],-27.3% and 2.8% and -2.37%
same,inhibition,[12]; at 0.5 µM,-7.78% (inactive) and 3.9% (inactive) and 3.09% (inactive)
same,inhibition,[12]; [24],-28.7% and 4.48% and 2.71%
same,inhibition,[12]; [25],-3.9% and 3.6% and -0.825%
same,inhibition,[13]; at 0.5 µM,-19.3% (inactive) and 6.15% (inactive) and -0.77% (inactive)
same,inhibition,[13]; [26],-23.3% and -0.024% and 7.26%
same,inhibition,[13]; [27],-88.9% and 5.83% and 8.15%
same,inhibition,[14]; [28],-49.7% and -1.75% and -2.9%
same,inhibition,[14]; at 0.5 µM,-9.08% (inactive) and -0.86% (inactive) and 1.25% (inactive)
same,inhibition,[14]; [29],-6.84% and 7.33% and -3.71%
same,inhibition,[15],-0.29% (inactive) and 4.48% (inactive) and 7.23% (inactive)
same,inhibition,[15]; [30],12.7% and 6.41% and 15%
same,inhibition,[15]; [31],-18.7% and -2.95% and 15.1%
COc1ccccc1OCCNCC(O)COc1cccc2[nH]c3ccccc3c12 (configuration not stated),parasite load remaining,[16],91.3% (inactive) and 56.7% (inactive) and 56.6% (inactive)
same,z-score,[17],1.06 (inactive)
same,remaining activity,[18],112% (inactive)
NNCCc1ccccc1,fluorescence slope change,[1],67.1% (active)
same,period change,[5],0.145 h (inactive)
same,z-score,[17],-0.0568 (inactive)
same,outcome,[9],inactive
OC(Cn1cncn1)(Cn1cncn1)c1ccc(F)cc1F,outcome,[9],inactive
COc1ccc(Cl)cc1C(=O)NCCc1ccc(S(=O)(=O)NC(=O)NC2CCCCC2)cc1,fluorescence slope change,[1],105% (active)
same,period change,[5],0.16 h (inactive)
same,remaining activity,[18],104% (inactive)
same,fold fluorescence,[19],3.32 [at 101.2 µM] (inactive)
CCOC(=O)C1=C(C)NC(C)=C(C(=O)OC)C1c1cccc([N+](=O)[O-])c1 (configuration not stated),period change,[5],0.21 h (inactive)
same,z-score,[17],0.0382 (inactive)
same,remaining activity,[18],111% (inactive)
same,fold fluorescence,[19],5.19 [at 138.7 µM] (inactive)
CS(=O)(=O)OCCCCOS(C)(=O)=O,fluorescence slope change,[1],13.3% (inactive)
same,parasite load remaining,[16],46.8% (inactive) and 102% (inactive) and 58% (inactive)
same,viability,[16],95.5% and 78.8% and 98.1%
same,inhibition,[10]; at 0.5 µM,-52.1% (inactive) and -4.61% (inactive)
same,inhibition,[10]; [20],-29.9% and -15.7%
same,inhibition,[10]; [21],-107% and 11.7%
same,inhibition,[11]; at 0.5 µM,-10.8% (inactive) and -1.12% (inactive)
same,inhibition,[11]; [22],-20.4% and -4.59%
same,inhibition,[11]; [23],-6.85% and 1.19%
same,inhibition,[12]; at 0.5 µM,4.55% (inactive) and 10.4% (inactive)
same,inhibition,[12]; [24],-3.6% and 0.829%
same,inhibition,[12]; [25],24.9% and -0.011%
same,inhibition,[13]; at 0.5 µM,-13.8% (inactive) and 9.5% (inactive)
same,inhibition,[13]; [26],-18.7% and -5.75%
same,inhibition,[13]; [27],-4.43% and 9.74%
same,inhibition,[14]; [28],12% and 6.21%
same,inhibition,[14]; at 0.5 µM,5.87% (inactive) and 9.31% (inactive)
same,inhibition,[14]; [29],-4.07% and 9.32%
same,inhibition,[15],7.45% (inactive) and 3.61% (inactive)
same,inhibition,[15]; [30],2.2% and 2.78%
same,inhibition,[15]; [31],9.68% and 12.3%
